# According to PubChem BioAssay (NCI):
# The panel holds about 83,000 compounds, 20% with a hit somewhere; the sample as a whole holds those more often.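 Interpretation: 100, growth as untreated; towards 0, rising growth inhibition; 0, no net growth; 0 to -100, cell death. Compounds scoring below 10 were considered active.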 Values without a mark were called inactive. Active and inactive are the calls of the source.
# Legend:
# Assay in all cases: NCI-60 one-dose screen, 48 h (100 = growth as untreated, 0 = no growth, -100 = all killed)
# Conditions in all cases: 10 µM unless noted
# HCT-15 colon = test system: HCT-15 colon
# HT29 colon = test system: HT29 colon
# SNB-75 CNS = test system: SNB-75 CNS
# SNB-19 CNS = test system: SNB-19 CNS
# U251 CNS = test system: U251 CNS
# SK-MEL-5 melanoma = test system: SK-MEL-5 melanoma
# UACC-62 melanoma = test system: UACC-62 melanoma
# LOX IMVI melanoma = test system: LOX IMVI melanoma
# SK-MEL-28 melanoma = test system: SK-MEL-28 melanoma
# SK-MEL-2 melanoma = test system: SK-MEL-2 melanoma
# EKVX NSCLC = test system: EKVX NSCLC
# SN12C renal = test system: SN12C renal
# UO-31 renal = test system: UO-31 renal
# TK-10 renal = test system: TK-10 renal
# ACHN renal = test system: ACHN renal
# CAKI-1 renal = test system: CAKI-1 renal
# A498 renal = test system: A498 renal
# CCRF-CEM leukemia = test system: CCRF-CEM leukemia
# MOLT-4 leukemia = test system: MOLT-4 leukemia
# PC-3 prostate = test system: PC-3 prostate
Structure (SMILES),growth (HCT-15 colon),growth (HT29 colon),growth (SNB-75 CNS),growth (SNB-19 CNS),growth (U251 CNS),growth (SK-MEL-5 melanoma),growth (UACC-62 melanoma),growth (LOX IMVI melanoma),growth (SK-MEL-28 melanoma),growth (SK-MEL-2 melanoma),growth (EKVX NSCLC),growth (SN12C renal),growth (UO-31 renal),growth (TK-10 renal),growth (ACHN renal),growth (CAKI-1 renal),growth (A498 renal),growth (CCRF-CEM leukemia),growth (MOLT-4 leukemia),growth (PC-3 prostate)
COc1cc(NCC(O)CN(CC(C)C)CC(C)C)c2nc(C)ccc2c1 (centres undefined),84.8%,80.2%,97.9%,96%,91.3%,93.5%,88.9%,90.1%,100%,99%,79.8%,92.3%,66.9%,105%,89.4%,74.1%,86.2%,115%,78%,
CN1C(=O)N(C)[C@H]2NC(NN)=N[C@H]21,103%,105%,80.9%,106%,98.7%,101%,101%,97.8%,101%,108%,99.1%,99.8%,93.5%,97.4%,104%,89.2%,,,101%,
COc1ccc(CNC(=O)COc2ccc(/C=N/Nc3nc4ccccc4s3)cc2)cc1,31%,35.5%,-2.77% (active),36.8%,21.6%,23.6%,34%,46.5%,35.2%,63.9%,52%,30.8%,60.7%,86.9%,8.13% (active),27.9%,-19.5% (active),62.4%,76.5%,
FCc1nc2nc(Cl)c(Cl)nc2[nH]1,103%,99.4%,91.2%,94.9%,101%,99.4%,94.9%,95.3%,105%,107%,103%,109%,94.5%,92.7%,99.5%,91.6%,,104%,97.8%,
COc1cc2nnn3c4ncccc4c(N=O)c3c2cc1OC,83.4%,57.5%,79.8%,102%,,113%,86.3%,58.9%,81.4%,101%,106%,81.4%,-6.2% (active),98.8%,-2.46% (active),74.9%,174%,-13.4% (active),-14.9% (active),74.8%
Cc1cc(C)c(C=O)c(C)c1,107%,98.8%,83%,102%,,99.8%,108%,96.8%,110%,106%,101%,103%,86.3%,103%,108%,94.1%,102%,78.6%,85%,79.9%
COc1cc(C2CC(c3cccc(Nc4ccncc4)c3)=NN2c2cc(Cl)cc(Cl)c2)cc(OC)c1OC (centres undefined),-40.4% (active),-28% (active),25.9%,50.7%,-51.1% (active),2.57% (active),94.5%,-90.9% (active),-78.5% (active),71.4%,65.8%,9.72% (active),28.4%,34%,-66.5% (active),8.57% (active),84%,-17.5% (active),-22.7% (active),
COc1cc(COC(=O)CCCCC[P+](c2ccccc2)(c2ccccc2)c2ccccc2)c(OC)c2c1OCO2,99.3%,32.3%,59.9%,55.5%,56.8%,3.32% (active),46.9%,35.6%,51.4%,68.4%,73%,51%,91.4%,75.6%,98.5%,72.7%,52.5%,,93.3%,
CC(=O)CCSc1ccc(OC(C)=O)cc1,101%,90.1%,86.8%,97.8%,95.3%,96.1%,93.1%,98.1%,107%,99.5%,105%,101%,87.3%,96.3%,103%,,95.8%,75.3%,94.1%,
COc1cccc(/C=C2\COc3ccc(-c4ccccc4)cc3C2=O)c1,-36.9% (active),12.9%,10.9%,64.7%,-56.1% (active),24%,38%,-85.5% (active),-36.5% (active),-46.4% (active),99.9%,31.4%,-38.1% (active),-5.26% (active),46.8%,50.8%,45.6%,-32.7% (active),-28.2% (active),
Nc1ncc(C#Cc2cncc(NC(=O)c3cccc(C(F)(F)F)c3)c2)c2cccnc12,56.6%,27.4%,60.7%,94.9%,53.5%,34%,55.7%,5.77% (active),33.6%,5.81% (active),81.6%,50.4%,33.7%,84.8%,55.1%,68.6%,62.8%,48.5%,36.8%,
CC(=O)c1cccc(NS(=O)(=O)c2cccc(C(=O)Nc3ccc(Br)cc3)c2)c1,62.8% [25 µM],78.4% [25 µM],70.5% [25 µM],53.9% [25 µM],,-13.7% [25 µM] (active),38.9% [25 µM],50.5% [25 µM],71.3% [25 µM],50.6% [25 µM],27.1% [25 µM],58% [25 µM],41% [25 µM],80.7% [25 µM],61.5% [25 µM],39.6% [25 µM],,47.7% [25 µM],38.7% [25 µM],48.8% [25 µM]
CC(c1ccccc1)n1ccnc1CO (centres undefined),107%,119%,92.4%,98.5%,,93.4%,104%,96.3%,94.5%,111%,93.3%,102%,95.4%,88.2%,103%,,,105%,107%,94.7%
OC(c1ccccc1)c1ccccn1 (centres undefined),105%,89.3%,86.5%,100%,,101%,103%,103%,107%,104%,98.8%,99.6%,93.1%,99.3%,108%,,98.5%,,96.8%,
CCOC(=O)c1cnc2c(cnn2CC)c1NN=C(C)C,86%,84.7%,69%,87.6%,,90.4%,79.3%,90.7%,113%,40%,93%,105%,68.4%,87.3%,84.1%,100%,68%,92%,81%,98.4%
Cc1ccc(C2CC(c3cccc(Nc4ccncc4)c3)=NN2c2ccc(Cl)cc2)cc1 (centres undefined),-88.2% (active),-58% (active),-89.9% (active),-90.2% (active),,-93% (active),-98.3% (active),-96.5% (active),-97.7% (active),-74.8% (active),-85.1% (active),-95.8% (active),-99.4% (active),-80.9% (active),-100% (active),-94.7% (active),-93.8% (active),-30.8% (active),-32.8% (active),-83.4% (active)
C=C(C)[C@@H]1CC[C@]2(CO)CC[C@]3(C)[C@H](CC[C@@H]4[C@@]5(C)CCCNC(C)(C)[C@@H]5CC[C@]43C)[C@@H]12,3.28% (active),2.58% (active),77.1%,49.6%,,-82.5% (active),43.2%,-57.7% (active),-65.4% (active),78.8%,,45.9%,53.8%,80.8%,50.2%,38.4%,,,4.4% (active),25.6%
